# Gal4-VP16 FLuc: counter-screen for ROR gamma inhibitors: Gal4-VP16 reporter. Potency, µM (top dose mostly 53.6 µM), for inactives: top-dose activity, negative = inhibition, most hits filed as inhibitors. 310,000 compounds, 3.5% hits. Drosophila S2 Gal4-VP16 UAS-luciferase, luminescence, 20 h;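 further: Gal4-VP16 expression switched on by copper sulfate through the metallothionein promoter; potency means the concentration at half of the fitted maximal effect; nearly all actives have a fitted effect of over 50% in size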
# RORgamma inh: inhibitors of mouse ROR gamma transcriptional activity. P51450. Drosophila S2 Gal4-RORgamma UAS-luciferase reporter, 20 h. Potency, µM (top dose mostly 53.6 µM), for inactives: at the highest dose activity change, negative = inhibition, most hits filed as inhibitors. 310,000 compounds, 5.4% hits. AID 2551; further: potency means the concentration at half of the fitted maximal effect; nearly all actives have a fitted effect of over 60% in size
#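 A Gal4/UAS one-hybrid system in insect cells: metallothionein-promoter Gal4–ROR gamma fusion plus Photinus luciferase reporter. Copper sulfate 700 uM final, 20 hr ambient incubation, luminescent detection after 10 min with reagent.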
# Six1-Eya2 inh: inhibitors of human Six1/Eya2 interaction; AlphaScreen GST-Six1/His-Eya2 binding, biochemical; active compounds read low; activity change, % (concentration not given with the values); 360,000 compounds, 0.56% hits; AID 651725; in the data active means activity change below about -65%; inconclusive means mostly about -30% to -63%
# Target sequence (O00167 whole entry, looked up): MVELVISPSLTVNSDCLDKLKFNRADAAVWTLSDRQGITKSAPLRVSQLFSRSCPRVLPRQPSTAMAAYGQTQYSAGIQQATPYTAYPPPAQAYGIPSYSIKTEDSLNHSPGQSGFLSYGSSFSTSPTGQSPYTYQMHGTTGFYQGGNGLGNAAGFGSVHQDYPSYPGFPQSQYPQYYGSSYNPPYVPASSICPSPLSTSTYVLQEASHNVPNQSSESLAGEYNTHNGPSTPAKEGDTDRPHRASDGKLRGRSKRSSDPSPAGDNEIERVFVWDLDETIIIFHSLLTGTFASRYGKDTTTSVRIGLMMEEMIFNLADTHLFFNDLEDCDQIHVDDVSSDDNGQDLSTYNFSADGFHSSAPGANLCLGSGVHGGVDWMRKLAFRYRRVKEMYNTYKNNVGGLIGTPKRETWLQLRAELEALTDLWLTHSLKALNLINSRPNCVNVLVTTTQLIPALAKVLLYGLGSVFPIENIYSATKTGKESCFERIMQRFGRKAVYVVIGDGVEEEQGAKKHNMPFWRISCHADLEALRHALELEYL
# Target sequence (Q15475 whole entry, looked up): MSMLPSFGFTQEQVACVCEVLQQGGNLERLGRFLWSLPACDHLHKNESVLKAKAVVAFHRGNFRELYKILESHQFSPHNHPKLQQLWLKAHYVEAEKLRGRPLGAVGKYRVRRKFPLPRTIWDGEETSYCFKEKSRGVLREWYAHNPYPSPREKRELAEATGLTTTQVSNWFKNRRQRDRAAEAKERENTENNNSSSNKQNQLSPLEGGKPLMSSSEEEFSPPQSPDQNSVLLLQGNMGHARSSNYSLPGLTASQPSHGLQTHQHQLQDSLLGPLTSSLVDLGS
#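 GST-Six1 + His-Eya2 (5X stock: 250/500 nM); Tris pH 8.0, 300 mM NaCl, 0.05% BSA, 0.02% Tween 20; GSH donor/Ni acceptor beads; 1 h 37 °C dark; AlphaScreen readout.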
# CtBP-E1A inh: CtBP/E1A binding inhibition. activity change, % (no concentration beside the values). AlphaScreen GST-E1A/His-CtBP binding, 1536-well; active compounds read low. 340,000 compounds, 0.49% hits; in the data active means activity change below about -65%; inconclusive means mostly about -30% to -63%
#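 AlphaScreen with 125 nM GST-E1A and 125 nM His-CtBP (5X stocks) in Tris pH 8.0, 300 mM NaCl, BSA, Tween 20, TCEP. Compounds preincubated 2 h at 37 deg C, then glutathione donor/nickel acceptor beads added for 1 h at 37 deg C in dark.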
# PKM2 act: activators of human pyruvate kinase M2. P14618. purified PKM2, Kinase-Glo ATP luminescence, activation; response scale: 0% is enzyme alone, no compound. Potency, µM (top dose mostly 57.5 µM), for inactives: top-dose activation, actives largely listed as activators. 260,000 compounds, 0.34% hits. AID 1631; further: potency means the concentration at half of the fitted maximal effect; nearly all actives have a fitted effect of over 55% in size
#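 Kinase-Glo luminescence reports ATP generated from ADP (0.1 mM) and PEP (0.5 mM) by purified hPK-M2 after 1 h at room temperature, pH 7.2 imidazole buffer; intermediate enzyme activity allows detecting inhibitors and activators.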
# Numbers without * were called inactive; ? = inconclusive; nt = no result given; [ ] = remark or other dose. Shown are actives, neighbours in structure and some others; about 5.6% of the full set was active somewhere. Unless noted, the call rests on the fitted dose curve; in most records, active means well fitted curve in the direction sought with a large enough effect; inconclusive means small, poorly fitted or top-dose-only effect, or another doubt; inactive means no such curve, though single readings can be large; an effect the other way counts as inactive or inconclusive. On the % scale 0 is the no-effect control and ±100 the full control effect.
SMILES,Gal4-VP16 FLuc,RORgamma inh,Six1-Eya2 inh,CtBP-E1A inh,PKM2 act
O=C(Cc1ccccc1)NCC1CCCO1 (stereo not drawn),-7%,-34%,5,4,1%
O=S(=O)(NCc1csc(-c2cccs2)n1)c1cccc(C(F)(F)F)c1,-6%,1%,5,10,1%
CC(C)(C)NC(=O)C1Cc2ccccc2CN1 (stereo not drawn),-5%,-4%,24,7,4%
O=c1[nH]c(=O)c2[nH]c(=S)n(-c3ccccc3)c2[nH]1,nt,nt,4,1,nt
Cc1ccc(C)c(-n2cc[nH]c2=S)c1,?,11µM*,8,4,1%
CC1(C)Nc2ccc(O)cc2-c2c1ssc2=S,?,8.9µM*,?,-15,-1%
COc1ccc2[nH]c3c(NCc4ccco4)ncnc3c2c1,3%,?,?,0,-1%
Oc1c(Br)cc(/C=N/NC(=S)NCc2ccco2)cc1Br,-10%,?,-19,-12,-11%
COc1cc(OC)cc(C2=Nn3c(nnc3-c3ccccc3OC)SC2)c1,-7%,-11%,nt,nt,nt
COc1ccc(CC(N)c2csc(Nc3ncccn3)n2)cc1 (stereo not drawn),nt,nt,-71*,-80*,nt
NC(=O)C1(N2CCCCC2)CCN(CCCC(=O)c2ccc(F)cc2)CC1,-6%,16%,nt,nt,nt
c1ccc(OCCSc2nnc3sc4ccccc4n23)cc1,11µM*,11µM*,-13,3,-2%
Cn1nc(C(C)(C)C)cc1C(=O)NCc1ccc2c(c1)OCO2,1µM*,-13%,0,-3,1%
O=c1c2c(nc3cc(-c4cccc(Cl)c4)[nH]n13)CCC2,-26%,?,-19,-24,-5%
COc1ccc(Cl)cc1NC(=O)Nc1ccc(C(=O)N2CCOCC2)cc1,0%,1%,-2,-4,1%
COc1ccc(/C=C\C(=O)c2c(O)ccc3c(C)cc(=O)oc23)cc1OC,?,13µM*,-19,-18,8%
Cc1cc(C)n(-c2nc(SCC(=O)O)c3c4c(sc3n2)COC(C)(C)C4)n1,?,7.1µM*,-26,-20,3%
N#CC(c1ccccc1)c1ccc2c(C(F)(F)F)cc(C(F)(F)F)nc2n1 (stereo not drawn),?,11µM*,-75*,-66*,6%
CCOC(=O)c1c(NC(C)=O)sc(/C(C)=N/Nc2ccc(C(=O)O)cc2)c1C,?,11µM*,-24,-29,nt
COc1ccc(C)cc1N(CC(=O)NCCN1CCOCC1)S(=O)(=O)c1ccccc1,nt,nt,5,4,nt
O=S(=O)(c1ccc(Cl)nc1)N1CCN(c2ncccn2)CC1,-4%,-29%,2,4,-2%
CCCCOc1ccc(C(=O)NNC(=O)C2C3C=CC(C3)C2C(=O)O)cc1 (stereo not drawn),-23%,?,17,-11,-3%
CC(C)(C)c1csc(NNC(=O)c2ccc(Cl)cc2)n1,7.1µM*,0.45µM*,23,-21,0%
CCCn1c(=O)c(C(=O)NNC(=O)c2ccccc2Cl)c(O)c2ccccc21,?,11µM*,?,?,3%
O=C(ONC1=NCCCCC1)c1cccc([N+](=O)[O-])c1,-27%,7.1µM*,-3,-18,-1%
SMILES,Gal4-VP16 FLuc,RORgamma inh,Six1-Eya2 inh,CtBP-E1A inh,PKM2 act
Cc1cccc(OCC(=O)N(Cc2ccco2)C2CCS(=O)(=O)C2)c1C (stereo not drawn),?,?,22,0,2%
COc1ccc(NC(=S)NC2CCCCCC2)c(OC)c1,7.1µM*,3.2µM*,-4,-10,4%
C[C@H](NC(=O)c1nc[nH]c1C(=O)N[C@@H](Cc1ccccc1)C(=O)OC(C)(C)C)C(=O)OC(C)(C)C,?,11µM*,0,-2,0%
CN1/C(=C/C(=O)c2nc(S(C)(=O)=O)ncc2Cl)C(C)(C)c2ccccc21,5.6µM*,3.2µM*,-14,14,2%
CC(C)CCNC(=S)Nc1ccc([N+](=O)[O-])cc1,?,?,-1,5,2%
CCOc1ccc(/C=N/Nc2ccccn2)cc1,?,11µM*,-2,nt,-20%
COc1ccccc1C(=O)Nc1nnn(C)n1,2%,1%,10,-1,3%
Cc1ccc2oc(-c3ccc(NC(=O)c4ccncc4)cc3O)nc2c1,4%,7.1µM*,-1,nt,-5%
O=C(CC1S/C(=N/N=C/c2ccco2)NC1=O)Nc1cccc(Cl)c1Cl (stereo not drawn),?,20µM*,-6,?,-11%
CC(CNC(=O)c1cc(COc2ccc3ncccc3c2)on1)c1ccccc1 (stereo not drawn),10µM*,?,-1,-10,5%
O=C(OCC(=O)N1N=C(c2ccc(Cl)cc2)CC1c1ccco1)c1cccnc1 (stereo not drawn),nt,nt,-20,nt,nt
COc1ccc(NC(=S)/N=C(\N)Nc2nc(C)c3ccccc3n2)cc1,4.5µM*,1µM*,?,-26,-3%
CC1CN(S(=O)(=O)c2ccc(C(=O)Nc3nnc(-c4ccccn4)o3)cc2)CC(C)O1 (stereo not drawn),?,?,-10,-13,-6%
O=C(N/N=C/c1cn(Cc2ccccc2)c2ccccc12)c1ccncc1,?,2.8µM*,3,-15,-2%
Cc1n[nH]c(=S)n1/N=C/c1cccc(OCc2ccccc2)c1,-7%,36%,-29,-7,-6%
COc1ccc(OC)c(C2=Nn3c(nnc3-c3ccco3)SC2)c1,1%,-32%,?,?,12%
COC(=O)c1cc(C(=O)c2ccc(Cl)cc2Cl)cn1C,10%,?,-6,3,1%
Cn1cc([C@@H]2C[C@H]3CN(Cc4cccc(Cl)c4)C(=O)[C@]34CCCN24)c(-c2ccccc2)n1,4µM*,?,-1,-14,14%
CCOc1ccc(Nc2nc3ccccc3c(=O)s2)cc1,?,4µM*,-14,-9,-1%
O=c1[nH]c(=S)[nH]c2nc(-c3cccs3)cc(C(F)(F)F)c12,-12%,11µM*,?,4,nt
CCCCC1CN2CCc3c([nH]c4ccccc34)C2(C)C1 (stereo not drawn),0%,-6%,-18,-8,-1%
O=C(Nc1ccccc1)c1cc([N+](=O)[O-])ccc1Cl,1%,5%,-4,5,8%
Cc1ccc(NC(=O)CSc2nc(=O)n(CCN(C)C)c3c2CCCC3)cc1Cl,nt,nt,-6,-11,nt
Cc1ccc(S(=O)(=O)Nc2cc(S(=O)(=O)c3ccc(C)cc3)c(O)c3cccnc23)cc1,13%,-16%,nt,nt,nt
Oc1ccc(-c2nnc(SCC3CCCCC3)o2)cc1,8.9µM*,3.2µM*,-15,-6,-1%
Oc1c(CN2CCOCC2)ccc2ccccc12,-4%,-15%,-7,-1,-1%
Cc1nnc(NC(=O)c2ccc(S(=O)(=O)N3CCCCC3C)cc2)o1 (stereo not drawn),1.1µM*,1.1µM*,-18,-30,-1%

# Screening results from PubChem BioAssay.
